Insulin prom inh: inhibitors of insulin promoter-driven GFP, primary screen, imaging, TRM-6 cells (human fetal islet line), eGFP reporter, cell count. reporter expression induced with tamoxifen. inhibition, % at 2 µM. hit rate 0.9% among 130,000. AID 1273, 2008;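 active means inhibition above the mean plus 3 SD, with well images judged a real hit on visual review, cut at about 60% in these data, passing the limit was not always enough; inconclusive means inhibition over the cutoff but images rejected on review; inactive means inhibition not above the cutoff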
L major viab: Leishmania major promastigote growth inhibition, primary screen; inhibition, % at 10 µM; Leishmania major promastigotes, resazurin fluorescence viability; hit rate 9% among 200,000; in the data active means inhibition above about 50%;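 further: promastigotes grown with compound for 44 hours at 28 °C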
Insulin prom up: insulin promoter activators in MIN6 cells, imaging, high-content screening, mouse beta cells; MIN6 insulin promoter-GFP reporter; hits give high values; z-score at 5 µM; hit rate 0.3% among 190,000; AID 1625, 2009;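 active means z-score above 3 at 5 µM with at least 500 cells counted in the well; inconclusive means wells under 500 cells, flagged as cytotoxic or low count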
ROMK mod: ROMK potassium channel modulators, primary screen, cell-based, thallium flux, MLSMR library; Tet-inducible ROMK, thallium flux fluorescence; actives lie on both sides; B-score at 10 µM; hit rate 2% among 130,000; AID 1918, 2009;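 active means signal ratio slope over the read window, or its plate-corrected B-score, at least 3 SD from the plate mean, either direction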;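 further: B-score of the F/F0 ratio slope over 7 to 12 s after thallium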
Cl transport mod: KCC2 cotransporter modulators, thallium flux, primary screen, cell-based, HEK293 KCC2, FluoZin-2 fluorescence, MLSMR; Solute carrier family 12 member 5 (Homo sapiens), Q9H2X9; KCC2 cells, thallium flux FluoZin-2 fluorescence; B-score of Tl+ flux slope (higher = more flux/activation; lower = inhibition) at 10 µM; hit rate 2.2% among 190,000; AID 1456, 2008;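 active means thallium flux slope and its plate-corrected score both differing from the plate sample mean at a set confidence after two filtering rounds, in either direction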;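 further: slope of fluorescence scaled to starting intensity during 10 to 20 s after thallium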
WT yeast gro inh: growth inhibition of WT strain, primary screen, mitochondrial fusion inhibitor project, WT and mutant strains, chemical genetic | mitochondrial fusion phenotypic screen | inhibition, % at 10 µM | hit rate 2.1% among 190,000 | AID 1362, 2008; in the data active means inhibition above about 58%; tested in S. cerevisiae
KCC2 sec1: KCC2 modulators in sodium-free buffer, confirmation, cell-based, HEK293 KCC2, thallium flux, secondary assay | shares compounds with Cl transport mod | FluoZin2 fluorescence; hits give high values | normalised thallium flux (F/F0 slope) at 10 µM | hit rate 15% among 3,700 | AID 1713, 2009;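 active means thallium flux slope above the same plate's solvent-only control mean plus 3 SD; inconclusive means the two replicate wells disagree; inactive means no significant difference from solvent-only control wells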
KCC2 bumet counter: thallium flux persisting under bumetanide in KCC2 cells, confirmation, counter-screen for KCC2 modulator project, cell-based, HEK293 KCC2, FluoZin2, secondary assay 3; hit rate 49% among 3,700; normalized thallium flux at 10 µM; HEK293-KCC2 + bumetanide/ouabain; hits give high values; shares compounds with Cl transport mod;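 active means thallium entry rate above the same plate's blocked-transporter control wells by more than 3 SD; inconclusive means the two repeat wells disagree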;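 further: raw slope of fluorescence over initial fluorescence between 10 and 20 s after thallium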
KCC2 secondary2: KCC2 modulators without ouabain present, confirmation, cell-based, HEK293 KCC2, thallium flux, FluoZin2, secondary assay 2 | hit rate 23% among 3,700 | thallium flux FluoZin2 fluorescence; actives lie on both sides; F/F0 rise rate, 10–20 s post-thallium | shares compounds with Cl transport mod | normalized thallium flux at 10 µM;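 active means thallium flux slope more than 3 SD above or below the plate's solvent-only control mean, mostly below; inconclusive means the two repeat wells disagreed; inactive means no significant shift from solvent-only controls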;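 further: raw slope with 0.1% DMSO as baseline and bumetanide as block control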
HEK counter1: thallium flux modulation in parental HEK cells, confirmation, counter-screen for KCC2 modulator project, cell-based, counterscreen 1; HEK293 parental cells, thallium flux FluoZin2, ouabain; baseline-ratio fluorescence slope, 10–20 s after thallium; hit rate 46% among 3,700; AID 1716, 2009; thallium flux rate (normalised fluorescence) at 10 µM; shares compounds with Cl transport mod;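 active means thallium flux rate significantly above the same plate's solvent-only control wells, beyond their mean plus 3 SD; inconclusive means the two replicate wells gave conflicting results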
KCC2 ouabain: KCC2 inhibitors and activators, ouabain retest, confirmation, HEK-KCC2 cells | shares compounds with Cl transport mod | HEK293-KCC2, thallium flux FluoZin2 fluorescence; bidirectional: low = inhibitor, high = activator | raw Tl+ flux slope (below DMSO = inhibition, above = activation) at 10 µM | hit rate 48% among 3,700;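 active means thallium flux slope beyond 3 SD from same-plate DMSO control mean in most replicates, usually higher, sometimes lower; inconclusive means repeat tests gave conflicting results; inactive means no significant difference from controls in most replicates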;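 further: slope of initial-normalized fluorescence between seconds 10 and 20 after thallium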
HEK293 Tl flux2: native HEK Tl+ uptake effects, second counter-screen – HEK cells, counterscreen 2, counter-screen for KCC2 modulator project, confirmation. hit rate 33% among 3,700. HEK293 parental, thallium flux FluoZin-2 fluorescence slope. shares compounds with Cl transport mod. thallium flux slope at 10 µM;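 active means thallium flux slope above the same plate's solvent-control mean plus 3 SD in both duplicate wells; inconclusive means duplicate wells that disagreed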;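 further: run without ouabain in cells lacking the KCC2 cotransporter; slope of fluorescence scaled to its starting value between 10 and 20 s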
An asterisk follows results filed as active. Rows were chosen to be rich in hits. Some 12% of all compounds tested hit in one or more screens of this group.

Results for CCOc1ccccc1OCCCCOc1ccccc1F ?
Insulin prom inh: -10; L major viab: 34; Insulin prom up: -0.02; Cl transport mod: -0.72; WT yeast gro inh: 16

Results for O=C(NNc1nc(-c2ccc(F)cc2)cs1)c1ccccc1 ?
L major viab: 7; Insulin prom up: -1.4; ROMK mod: -0.56; Cl transport mod: -4.2*; WT yeast gro inh: 12; KCC2 sec1: 0.01; KCC2 bumet counter: 0.0074; KCC2 secondary2: 0.028*; HEK counter1: 0.0048; KCC2 ouabain: 0.017*; HEK293 Tl flux2: 0.011

What do the screens show for `Cc1cc(NC(=O)CSc2nc(C(C)C)nc3sc(C)c(C)c23)no1`?
Insulin prom inh: 12; L major viab: -2; Insulin prom up: -0.65; ROMK mod: 0.015; Cl transport mod: 9.3*; WT yeast gro inh: -5; KCC2 sec1: inconclusive; KCC2 bumet counter: 0.034*; KCC2 secondary2: 0.038; HEK counter1: 0.017*; KCC2 ouabain: inconclusive; HEK293 Tl flux2: 0.012*

Results for CCOC(=O)c1c(C=O)c(C)n(Cc2ccc(Cl)cc2)c1C ?
Insulin prom inh: -10; L major viab: 15; Insulin prom up: 0.19; ROMK mod: -1.8; Cl transport mod: -0.18; WT yeast gro inh: 14

What do the screens show for `CCOC(=O)Cn1nnnc1C(C(C)C)N(Cc1cccs1)Cc1cc2cc(C)ccc2[nH]c1=O` (stereo not given)?
Insulin prom inh: 3; L major viab: 26; Insulin prom up: 1.4; ROMK mod: -0.38; WT yeast gro inh: 19; KCC2 sec1: 0.0062; KCC2 bumet counter: 0.0045; KCC2 secondary2: 0.028; HEK counter1: 0.0075; KCC2 ouabain: 0.019; HEK293 Tl flux2: 0.011

How did O=C(NC(=S)N1CCN(c2ccc([N+](=O)[O-])cc2)CC1)c1ccco1 do in these assays?
L major viab: -3; Insulin prom up: -0.15; ROMK mod: 1.2; Cl transport mod: 0.72; WT yeast gro inh: 13

How did CC(NC(=O)c1ccccc1O)c1ccccc1 (stereo not given) do in these assays?
Insulin prom inh: 39; L major viab: 29; Insulin prom up: 0.42; ROMK mod: -0.0035; Cl transport mod: 0.44; WT yeast gro inh: -5

What do the screens show for `c1ccc(Cn2c(SCc3nc4ccccc4s3)nnc2-c2ccco2)cc1`?
Insulin prom inh: 22; L major viab: 8; Insulin prom up: -1.1; Cl transport mod: -3.4*; WT yeast gro inh: 11; KCC2 sec1: 0.0063; KCC2 bumet counter: inconclusive; KCC2 secondary2: 0.027*; HEK counter1: 0.0053*; KCC2 ouabain: inconclusive; HEK293 Tl flux2: 0.0076*

Results for O=C(NC(=S)Nc1ccccc1[N+](=O)[O-])c1ccccc1 ?
Insulin prom up: 0.04; Cl transport mod: 18*; KCC2 sec1: 0.0076; KCC2 bumet counter: 0.037*; KCC2 secondary2: inconclusive; HEK counter1: 0.02*; KCC2 ouabain: 0.035*; HEK293 Tl flux2: 0.021*

Results for Cn1c(SCC(=O)NCCN2C(=O)CSC2=O)nc2ccccc2c1=O ?
L major viab: -4; Insulin prom up: -0.22; Cl transport mod: 6.4*; WT yeast gro inh: 4; KCC2 sec1: 0.019; KCC2 bumet counter: 0.013*; KCC2 secondary2: inconclusive; HEK counter1: 0.012*; KCC2 ouabain: 0.02; HEK293 Tl flux2: 0.017*

How did CCOC(=O)c1c2c([nH]c(=S)c1C#N)CCCC2 do in these assays?
Insulin prom up: 0.08; Cl transport mod: 11*; KCC2 sec1: 0.011; KCC2 bumet counter: 0.011*; KCC2 secondary2: 0.033; HEK counter1: inconclusive; KCC2 ouabain: inconclusive; HEK293 Tl flux2: 0.012

Results for O=c1c2cc3c(cc2[nH]c(=S)n1C1CCN(Cc2ccccc2)CC1)OCO3 ?
Insulin prom inh: 42; L major viab: 26; Insulin prom up: -0.22; ROMK mod: 0.96; Cl transport mod: 18*; WT yeast gro inh: 5; KCC2 sec1: 0.011*; KCC2 bumet counter: 0.061*; KCC2 secondary2: 0.033; HEK counter1: 0.017*; KCC2 ouabain: 0.044*; HEK293 Tl flux2: 0.011*

Results for COc1ccc(CCNc2cc(-c3ccccc3)nc3ncnn23)cc1 ?
Insulin prom inh: 11; L major viab: 27; Insulin prom up: 0.09; Cl transport mod: 4.7*; WT yeast gro inh: -14; KCC2 sec1: 0.0071; KCC2 bumet counter: 0.0043; KCC2 secondary2: 0.027; HEK counter1: 0.0068; KCC2 ouabain: 0.017; HEK293 Tl flux2: inconclusive

How did CCOc1ccc2nc(NC(=O)CSc3nc(-c4ccccc4)c(C#N)c(=O)[nH]3)sc2c1 do in these assays?
L major viab: -5; ROMK mod: -0.29; Cl transport mod: -3.2*; WT yeast gro inh: 5; KCC2 sec1: 0.0092; KCC2 bumet counter: inconclusive; KCC2 secondary2: 0.035; HEK counter1: 0.0053*; KCC2 ouabain: 0.021; HEK293 Tl flux2: 0.0092

How did COc1ccc(S(=O)(=O)NCC(c2cccnc2)N2CCN(C)CC2)cc1C (stereo not given) do in these assays?
L major viab: 0; Insulin prom up: -0.14; Cl transport mod: 0.37; WT yeast gro inh: -5

How did COc1ccc(CNn2c(-c3cccc(C)c3)nc3ccccc3c2=O)cc1OC do in these assays?
Insulin prom inh: 0; L major viab: 5; ROMK mod: -0.39; WT yeast gro inh: -2; KCC2 sec1: 0.0094; KCC2 bumet counter: 0.006; KCC2 secondary2: 0.03; HEK counter1: 0.0075; KCC2 ouabain: 0.021; HEK293 Tl flux2: 0.01

Compound activity: PubChem BioAssay, several laboratories
